According to PubChem BioAssay (NCI):
Compounds without any hit were thinned out: in the full panel of roughly 83,000, 20% have a hit.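 Interpretation: 100, growth as untreated; towards 0, rising growth inhibition; 0, no net growth; 0 to -100, cell death. Compounds scoring below 10 were considered active.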 A number with no mark means an inactive call. Calls of active or inactive are those of the source.

test system: IGROV1 ovarian; test: NCI-60 one-dose screen, 48 h (100 = growth as untreated, 0 = no growth, -100 = all killed); conditions: 10 µM unless noted

| SMILES | growth |
| --- | --- |
| Fc1cccc(CNc2nc(SCCN3CCOCC3)nc3c2cnn3CC(Cl)c2ccc(Br)cc2)c1 (configuration not stated) | 52.2% |
| O=C(Nc1nc2ccc([N+](=O)[O-])cc2s1)Nc1ccc(Cl)cc1Cl | 60.7% |
| Nc1nnc(CS(=O)(=O)c2ccccc2)s1 | 101% |
| CCCCCCCCc1ccc(C(=O)Nc2ccc(C)cc2C(=O)O)cc1 | 83.9% |
| COc1ccc2c(c1)c(-c1cc(N)n3nc(-c4c[nH]c5ccccc45)cc3n1)cn2C | -62.4% (active) |
| Clc1ccc(CNc2nc(SCCN3CCOCC3)nc3c2cnn3CC(Cl)c2ccc(Br)cc2)cc1 (configuration not stated) | 67.9% |
| CCC(=O)c1cc(C(=O)OC)c2ccc3c4ccccc4ccc3n12 | 70.2% |
| Nc1cc(-c2c[nH]c3ccc(Cl)cc23)nc2cc(-c3c[nH]c4ccccc34)nn12 | 2.75% (active) |
| CCCCNc1ccc2c3c(cccc13)C(=O)N(NCC(O)COc1ccc3c(C)cc(=O)oc3c1)C2=O (configuration not stated) | 78.9% |
| O=C(OCCOCCO)N(c1cccc(Br)c1)c1nc(SCCN2CCOCC2)nc2c1cnn2CC(Cl)c1ccc(Br)cc1 (configuration not stated) | 31.8% |
| CCN1C(=O)N(CC)C2NNC(Sc3c(C(=O)O)c4ccccc4n(CC(C)C)c3=O)=NC21 (configuration not stated) | 20% |
| CCN1C(=O)N(CC)C2NNC(Sc3c(C(=O)O)c4ccccc4n(CCC(C)C)c3=O)=NC21 (configuration not stated) | 17.3% |
| COc1ccc(C(=O)c2cc(C(C)=O)c3c(C)cc(C)cn23)cc1 | 80.8% |
| O=C(N/N=C/c1ccc(Cl)cc1)c1ccc(OCc2nc3ccc(Cl)cc3[nH]2)cc1 | 15.4% |
| COC(=O)c1cc(C(=O)C(Br)Br)n2c1ccc1c3ccccc3ccc12 | 32.1% |
| O=C(Nc1nc2ccccc2s1)Nc1ccccc1Cl | 79.4% |
| Oc1ccc(Cl)c(Nc2ncnc3c2cnn3CC(Cl)c2ccc(Br)cc2)c1 (configuration not stated) | -2.62% (active) |
| ClC(Cn1ncc2c(Nc3cccc(Br)c3)nc(SCCN3CCOCC3)nc21)c1ccc(Br)cc1 (configuration not stated) | 28.3% |
| Nc1cc(-c2c[nH]c3ccc(F)cc23)nc2cc(-c3c[nH]c4ccccc34)nn12 | 16.2% |

| SMILES | growth |
| --- | --- |
| O=C1Nc2cc(-c3ccc(NS(=O)(=O)c4ccc(F)c(Cl)c4)cc3)ccc2/C1=C/c1ccc[nH]1 | 45.9% |
| O=C1CCC(N2C(=O)c3cccc(NCCOCCOCCOCCC(=O)NCCCC(=O)NC(c4ccc5c(c4)OCO5)c4cc(Cl)c5cccnc5c4O)c3C2=O)C(=O)C1 (configuration not stated) | 15.8% |
| Cn1cc(-c2cc3nc(-c4c[nH]c5ccccc45)cc(N)n3n2)c2ccccc21 | -77.5% (active) |
| CN1C(=O)C(O)(CC(=O)c2cc3ccccc3oc2=O)c2ccccc21 (configuration not stated) | 97.7% |
| COc1ccc(Nc2nnc(-c3c[nH]c4ccccc34)o2)cc1 | 60.9% |
| Cc1cccc(C)c1Nc1nnc(-c2c[nH]c3ccccc23)o1 | 89% |
| Cc1ccc(O)cc1Nc1nc(SCCN2CCOCC2)nc2c1cnn2CC(Cl)c1ccc(Br)cc1 (configuration not stated) | -1.66% (active) |
| Fc1ccccc1CNc1nc(SCCN2CCOCC2)nc2c1cnn2CC(Cl)c1ccc(Br)cc1 (configuration not stated) | 73.7% |
| COC(=O)c1cc(C(=O)CBr)n2c1ccc1c3ccccc3ccc12 | 33.5% |
| Oc1ccc(F)c(Nc2nc(SCCN3CCOCC3)nc3c2cnn3CC(Cl)c2ccc(Br)cc2)c1 (configuration not stated) | 12.5% |
| COC(=O)c1c(C(=O)OC)c2ccc3c4ccccc4ccc3n2c1C(=O)C(C)Br (configuration not stated) | 42.2% |
| Cc1nn(-c2ccccc2)c2nc(C)n(C(=O)N/N=C/c3cccc([N+](=O)[O-])c3)c(=O)c12 | 91.9% |
| COc1c2c(c(Br)c3c1C(CCc1ccccc1)N(C)CC3)OCO2 (configuration not stated) | 19.5% |
| COc1ccc2[nH]cc(-c3cc(N)n4nc(-c5c[nH]c6ccccc56)cc4n3)c2c1 | 16% |
| CC(C)(C)C(=O)C1CC(C#N)=C2C=Cc3c(ccc4ccccc34)N21 (configuration not stated) | 92.9% |
| Oc1ccc(Cl)c(Nc2nc(SCCN3CCOCC3)nc3c2cnn3CC(Cl)c2ccc(Br)cc2)c1 (configuration not stated) | 1.12% (active) |
| Fc1ccc(F)c(CNc2nc(SCCN3CCOCC3)nc3c2cnn3CC(Cl)c2ccc(Br)cc2)c1 (configuration not stated) | 45.6% |
| CN1CCN(C(=O)Oc2cc3c(c4ccccc24)[C@H](CCl)CN3C(=O)c2cc3cc(OCCCN4CCC4)ccc3[nH]2)[C@H]2CSSC[C@H]21 | 4.39% (active) |
| Nc1nc(-c2ccccc2)c(N=Nc2ccc(Cl)cc2Cl)s1 | -29.7% (active) |

test system: OVCAR-3 ovarian; test: as above; conditions: 10 µM unless noted

| SMILES | growth |
| --- | --- |
| Fc1cccc(CNc2nc(SCCN3CCOCC3)nc3c2cnn3CC(Cl)c2ccc(Br)cc2)c1 (configuration not stated) | 49.7% |
| Nc1nnc(CS(=O)(=O)c2ccccc2)s1 | 104% |
| COc1ccc2c(c1)c(-c1cc(N)n3nc(-c4c[nH]c5ccccc45)cc3n1)cn2C | -71.1% (active) |
| Clc1ccc(CNc2nc(SCCN3CCOCC3)nc3c2cnn3CC(Cl)c2ccc(Br)cc2)cc1 (configuration not stated) | 56.5% |
| CCC(=O)c1cc(C(=O)OC)c2ccc3c4ccccc4ccc3n12 | 67.5% |
| Nc1cc(-c2c[nH]c3ccc(Cl)cc23)nc2cc(-c3c[nH]c4ccccc34)nn12 | -52.7% (active) |
| CCCCNc1ccc2c3c(cccc13)C(=O)N(NCC(O)COc1ccc3c(C)cc(=O)oc3c1)C2=O (configuration not stated) | 87.8% |
| O=C(OCCOCCO)N(c1cccc(Br)c1)c1nc(SCCN2CCOCC2)nc2c1cnn2CC(Cl)c1ccc(Br)cc1 (configuration not stated) | 20% |
| CCN1C(=O)N(CC)C2NNC(Sc3c(C(=O)O)c4ccccc4n(CC(C)C)c3=O)=NC21 (configuration not stated) | 4% (active) |
| CCN1C(=O)N(CC)C2NNC(Sc3c(C(=O)O)c4ccccc4n(CCC(C)C)c3=O)=NC21 (configuration not stated) | -25.4% (active) |
| O=C(N/N=C/c1ccc(Cl)cc1)c1ccc(OCc2nc3ccc(Cl)cc3[nH]2)cc1 | -20.3% (active) |
| COC(=O)c1cc(C(=O)C(Br)Br)n2c1ccc1c3ccccc3ccc12 | 77% |
| O=C(Nc1nc2ccccc2s1)Nc1ccccc1Cl | 111% |
| Oc1ccc(Cl)c(Nc2ncnc3c2cnn3CC(Cl)c2ccc(Br)cc2)c1 (configuration not stated) | 32.3% |
| ClC(Cn1ncc2c(Nc3cccc(Br)c3)nc(SCCN3CCOCC3)nc21)c1ccc(Br)cc1 (configuration not stated) | 33.2% |
| Nc1cc(-c2c[nH]c3ccc(F)cc23)nc2cc(-c3c[nH]c4ccccc34)nn12 | 28.8% |
| O=C1Nc2cc(-c3ccc(NS(=O)(=O)c4ccc(F)c(Cl)c4)cc3)ccc2/C1=C/c1ccc[nH]1 | 56.9% |

| SMILES | growth |
| --- | --- |
| O=C1CCC(N2C(=O)c3cccc(NCCOCCOCCOCCC(=O)NCCCC(=O)NC(c4ccc5c(c4)OCO5)c4cc(Cl)c5cccnc5c4O)c3C2=O)C(=O)C1 (configuration not stated) | 10.9% |
| Cn1cc(-c2cc3nc(-c4c[nH]c5ccccc45)cc(N)n3n2)c2ccccc21 | -76.3% (active) |
| CN1C(=O)C(O)(CC(=O)c2cc3ccccc3oc2=O)c2ccccc21 (configuration not stated) | 90.5% |
| COc1ccc(Nc2nnc(-c3c[nH]c4ccccc34)o2)cc1 | 94.4% |
| Cc1cccc(C)c1Nc1nnc(-c2c[nH]c3ccccc23)o1 | 121% |
| Cc1ccc(O)cc1Nc1nc(SCCN2CCOCC2)nc2c1cnn2CC(Cl)c1ccc(Br)cc1 (configuration not stated) | 26.5% |
| Fc1ccccc1CNc1nc(SCCN2CCOCC2)nc2c1cnn2CC(Cl)c1ccc(Br)cc1 (configuration not stated) | 66.7% |
| COC(=O)c1cc(C(=O)CBr)n2c1ccc1c3ccccc3ccc12 | 103% |
| Oc1ccc(F)c(Nc2nc(SCCN3CCOCC3)nc3c2cnn3CC(Cl)c2ccc(Br)cc2)c1 (configuration not stated) | 25.8% |
| COC(=O)c1c(C(=O)OC)c2ccc3c4ccccc4ccc3n2c1C(=O)C(C)Br (configuration not stated) | 16.7% |
| Cc1nn(-c2ccccc2)c2nc(C)n(C(=O)N/N=C/c3cccc([N+](=O)[O-])c3)c(=O)c12 | 99.8% |
| COc1ccc2[nH]cc(-c3cc(N)n4nc(-c5c[nH]c6ccccc56)cc4n3)c2c1 | 14.6% |
| CC(C)(C)C(=O)C1CC(C#N)=C2C=Cc3c(ccc4ccccc34)N21 (configuration not stated) | 96.3% |
| Oc1ccc(Cl)c(Nc2nc(SCCN3CCOCC3)nc3c2cnn3CC(Cl)c2ccc(Br)cc2)c1 (configuration not stated) | 29.9% |
| Fc1ccc(F)c(CNc2nc(SCCN3CCOCC3)nc3c2cnn3CC(Cl)c2ccc(Br)cc2)c1 (configuration not stated) | 45.2% |
| CN1CCN(C(=O)Oc2cc3c(c4ccccc24)[C@H](CCl)CN3C(=O)c2cc3cc(OCCCN4CCC4)ccc3[nH]2)[C@H]2CSSC[C@H]21 | -10.9% (active) |
| Nc1nc(-c2ccccc2)c(N=Nc2ccc(Cl)cc2Cl)s1 | -70.3% (active) |
